Laboratory results as given in PubChem BioAssay.
Activity calls are given as the source filed them.

What was measured:
[1] = compound effects on lung adenocarcinoma cell viability – A549, calcein-AM fluorescence, 48 h, basal, profiling panel (AID 1162); details: higher = more signal
[2] = compound effects on differentiated 3T3-L1 adipocyte viability – cell-based, 3T3-L1 adipocytes, calcein-AM fluorescence, 48 h, basal, profiling panel (AID 1163); details: 3T3-L1 adipocytes viability, higher = more signal
[3] = compound effects on hepatocellular carcinoma cell viability – HepG2, calcein-AM fluorescence, 48 h, basal, profiling panel (AID 1164); details: higher = more signal
[4] = compound effects on multiple myeloma cell viability – MM1S, calcein-AM fluorescence, 48 h, basal, profiling panel (AID 1165); details: higher = more signal;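 note: viability of MM1S multiple myeloma cells under basal unstimulated conditions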
[5] = calcein-AM signal in unstimulated myeloma cells – cell-based, calcein-AM fluorescence, 48 h, PK04 Diversity Set, profiling panel (AID 1166); details: RPMI8226 myeloma viability, higher = more signal;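 note: cells grown under basal conditions without added stimulus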
[6] = JC-1 mitochondrial signal, unstimulated HepG2 cells – cell-based, JC-1 fluorescence, 24 h, 100 nL compound, profiling panel (AID 1167); details: HepG2 mitochondrial potential, higher = more signal
[7] = JC-1 mitochondrial signal, unstimulated adipocytes – cell-based, JC-1 fluorescence, 3T3-L1 adipocytes, 24 h, 100 nL compound, profiling panel (AID 1168); details: JC-1 mitochondrial fluorescence, higher = more signal, called active from +8 up or from −8 down
[8] = JC-1 mitochondrial signal, unstimulated myeloma cells – cell-based, JC-1 fluorescence, RPMI8226, 24 h, 100 nL compound, profiling panel (AID 1169); details: JC-1 mitochondrial potential fluorescence, higher = more signal
[9] = JC-1 mitochondrial signal, unstimulated MM1S myeloma – cell-based, JC-1 fluorescence, 24 h, 100 nL compound, profiling panel (AID 1170); details: MM1S mitochondrial potential, higher = more signal
[10] = resazurin metabolic signal in A549 cells – cell-based, resazurin fluorescence, 24 h, PK04 Diversity Set, profiling panel (AID 1171); details: A549 viability, higher = more signal, called active from +8 up or from −8 down
Note: test concentration not given here.

| SMILES | z-score [1] | z-score [2] | z-score [3] | z-score [4] | z-score [5] | z-score [6] | z-score [7] | z-score [8] | z-score [9] | z-score [10] |
| --- | --- | --- | --- | --- | --- | --- | --- | --- | --- | --- |
| O=C(N1CCOCC1)[C@@]1(CCS(=O)(=O)c2ccccc2)COC(c2ccc(OCCCO)cc2)=N1 | 0.437 | -1.09 | -0.0333 | 0.205 | 0.108 | -0.33 | -0.4 (inactive) | 0.238 | -0.659 | 0.201 (inactive) |
| CC(C)C[C@H]1NC(=O)[C@H](C)NC(=O)[C@@]23C(=O)N[C@@H](Cc4ccccc4)C2[C@H](C)[C@@]2(C)O[C@H]2C3/C=C/C/C=C\CNC1=O (stereo not given in full) | -0.0541 | 0.392 | -0.17 | -0.36 | -0.659 | -0.482 | -0.752 (inactive) | -0.0616 | 1.34 | -0.271 (inactive) |
| CC1C=C(CCCO)C=C(C(=O)OCCS(C)(=O)=O)C(C(=O)OCCS(C)(=O)=O)=CN1Cc1cccc(OC(F)(F)F)c1 (stereo not given) | 0.114 | 0.606 | 1.23 | -0.289 | -0.226 | 1.27 | -0.63 (inactive) | 0.186 | -0.0273 | -0.0746 (inactive) |
| CC(C)CNC(=O)[C@@]1(c2ccc([N+](=O)[O-])cc2)CC(=O)N(C(C)C)[C@@H]1c1ccc(CO)cc1 | 0.264 | -0.0455 | 0.0153 | -1.07 | 0.399 | 0.621 | -0.167 (inactive) | 0.604 | -0.131 | 0.591 (inactive) |
| Cc1ccc(S[C@]2(C(=O)NCc3ccccc3)CC(=O)N(C3Cc4ccccc4C3)[C@@H]2c2ccc(CO)cc2I)cc1 | 1.38 | -0.196 | 1.54 | -2.33 | -1.52 | 0.353 | 0.698 (inactive) | -0.686 | -0.972 | -0.862 (inactive) |
| O=C1O[C@H](c2ccccc2)[C@H](c2ccccc2)N2[C@H]1[C@@H](C(=O)N1CCN(c3ncccn3)CC1)[C@]1(C(=O)Nc3ccc(C#CCCO)cc31)[C@H]2c1ccc(OCCO)cc1 | -0.696 | 0.404 | -0.53 | -1.04 | -0.284 | -0.838 | 0.717 (inactive) | -0.883 | -0.386 | 0.978 (inactive) |
| C=CCC(OC(C)=O)[C@@H]1[C@@H](N(Cc2cccc3ccccc23)C(=O)c2ccc(C)cc2)c2cc(OCCCO)ccc2N1C(=O)c1ccc2ccccc2c1 (stereo not given in full) | 0.93 | 1.08 | 2.15 | 0.577 | 0.12 | 2.37 | 0.658 (inactive) | 0.102 | -0.796 | 0.912 (inactive) |
| COCCOC(=O)N1C(=O)[C@@]2(c3cc(C#CCCO)ccc31)[C@H](C(=O)N1CCc3cc(OC)c(OC)cc3C1)[C@H]1C(=O)O[C@H](c3ccccc3)[C@H](c3ccccc3)N1[C@@H]2c1ccc(OCCO)cc1 | 1.31 | 1.05 | 1.15 | 0.214 | 1.23 | -0.495 | 1.21 (inactive) | -0.532 | -0.901 | 0.86 (inactive) |
| O=C(O)[C@]1(CCS(=O)(=O)c2ccccc2)N=C(c2ccc(OCCCO)cc2)O[C@@H]1c1ccccc1 | 0.195 | 0.103 | 0.296 | -1.2 | 1.18 | -0.509 | -0.372 (inactive) | -0.928 | 0.0474 | 0.704 (inactive) |
| CN(C)CCCCCCNC(=O)[C@@H]1C[C@@H]2C(=O)NCC(=O)N2[C@@H]1c1ccc(O)cc1 | -0.627 | 0.5 | -0.963 | -0.539 | 0.71 | -1.16 | -0.782 (inactive) | 0.3 | 0.216 | -0.898 (inactive) |
| COC(=O)[C@@]1(Cc2ccccc2)[C@H]2c3cc(C(=O)N4CCCC4)n(Cc4ccc(OC(F)(F)F)cc4)c3C[C@H]2CN1C(=O)c1ccccc1 | -0.975 | -0.8 | -1.56 | -1.89 | -2.47 | 1.77 | -1.42 (inactive) | -0.717 | -0.934 | -1.46 (inactive) |
| CC(=O)NCCCC[C@@H]1NC(=O)[C@@H]2C[C@H](C(=O)NCCCC[N+](C)(C)C)[C@H](c3cccc(OCCO)c3)N2C1=O | -1.05 | -1.28 | -0.776 | -0.265 | -1.95 | -0.851 | -0.0939 (inactive) | 0.287 | 0.235 | -0.485 (inactive) |
| C[N+](C)(C)CCCCNC(=O)[C@H]1C[C@H]2C(=O)NCC(=O)N2[C@H]1c1ccc(O)cc1 | -0.143 | -0.811 | 0.658 | 0.519 | 0.124 | 0.227 | -0.12 (inactive) | -0.797 | -0.988 | -1.02 (inactive) |
| COCCOC(=O)N1C(=O)[C@@]2(c3cc(C#Cc4ccc(OC)cc4)ccc31)[C@H](C(=O)N1CCc3cc(OC)c(OC)cc3C1)[C@H]1C(=O)O[C@H](c3ccccc3)[C@H](c3ccccc3)N1[C@@H]2c1ccc(OCCO)cc1 | -0.403 | 1.41 | -1.13 | -0.0142 | -1.38 | -0.999 | 2.31 (inactive) | -0.223 | -0.919 | -0.0945 (inactive) |
| O=C1c2ccccc2[C@](Cc2ccccc2I)(C(=O)NC2CC2)[C@H](c2ccc(CO)cc2)N1Cc1ccccc1Cl | -0.138 | -0.103 | -0.0887 | -1.39 | -0.715 | 0.833 | -0.469 (inactive) | -0.332 | -0.664 | 0.623 (inactive) |
